Source: PubChem BioAssay (NCI)
Compounds without any hit were thinned out: in the full panel of roughly 83,000, 20% have a hit.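 For each line, cells grew in 96-well plates with the test compound present at a single concentration for 48 hours.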 A number with no mark means an inactive call. Active and inactive are the calls of the source.

What follows are compounds tested on BT-549 breast (assay: NCI-60 one-dose screen, 48 h (100 = growth as untreated, 0 = no growth, -100 = all killed)). Conditions: 10 µM unless noted.
Method: Growth inhibition of the BT-549 human tumor cell line is measured as a screen for anti-cancer activity. Cells are grown in 96 well plates and exposed to the test compound for 48 hours. Compounds are tested at a single concentration, which is 10^-5 M for most compounds. The reported endpoint is percent growth (GI% or GIPRCNT), where numbers from 0 - 100% represent growth inhibition, and numbers from -100% - 0 represent cell death. For example, a value of 40 represents 60% growth inhibition. A value of 0 means no net growth occurred over the course of the experiment. A value of -40 indicates 40% of cells at the beginning of the experiment died by the end of the experiment. A value of -100 means all cells are dead at the end of the experiment.
NCI-60 Human Tumor Cell Lines Screen was performed using the standard one-dose NCI protocol, which is described in more detail at https://dtp.cancer.gov/discovery_development/nci-60/default.htm.
Compounds with GIPRCNT values below 10 were considered active. Activity score was based on GIPRCNT using the following formula: […]
Score is 0 for GIPRCNT values of 100 or above, 50 for GIPRCNT values of 0, and 100 for GIPRCNT values of -100.

| Structure (SMILES) | growth |
| --- | --- |
| Clc1nc2ccccc2nc1CI | 92% |
| CC(C)(C)c1cn2cccc(C(=O)N3CCN(CC(=O)Nc4ccc(Cl)cc4C(=O)c4ccccc4Cl)CC3)c2n1 | -15.1% (active) |
| COc1cc(OC)c(C(=O)/C=C/c2ccc(C#N)cc2)c(OC)c1 | -7.5% (active) |
| COc1ccc(/C=C2\Oc3cc(OCCN4CCCC4)ccc3C2=O)c(OC)c1 | 94.2% |
| O=C(O)C(Cc1ccccc1)N1C(=O)/C(=C/C(Cl)=C/c2ccc([N+](=O)[O-])cc2)SC1=S (stereo not given) | -28.1% (active) |
| CCN1C(=O)N(CC)C2Nn3c(s/c(=C\c4cccc(F)c4)c3=O)=NC21 (stereo not given) | 80.4% |
| COC(=O)C(CC(=O)c1ccc(-c2ccccc2)cc1)c1ccccc1 (stereo not given) | 71.2% |
| CC1=NN2C(=NC3=C(CCC/C3=C\c3ccc(Cl)cc3)C2c2ccc(Cl)cc2)S1 (stereo not given) | 97.9% |
| CCn1c(=O)c2c(=O)c3c4c(oc3oc2c2ccccc21)C(=O)c1ccccc1C4=O | 85.1% |
| Nc1nn2cc(-c3ccc(Cl)s3)nc2c2ccccc12 | 105% |
| COc1ccc(N=C2NN=C(c3ccc(F)cc3)CS2)cc1OC | 108% |
| COc1c(NC[C@H]2OC(O)[C@H](O)[C@@H](O)[C@@H]2O)c(=O)c1=O (stereo not given in full) | 112% |
| CCSc1nnc(NC(=O)Cc2ccc(Cl)cc2)s1 | 109% |
| C#CCN1C(=O)/C(=c2\sc3n(c2=O)NC2C(N=3)N(CC)C(=O)N2CC)c2ccccc21 (stereo not given) | 83.4% |
| COc1ccc(C2CC(=O)Nc3c2c(C)nn3-c2nc3ccccc3[nH]2)cc1OC (stereo not given) | 75.5% |
| CCCOC(=O)C1(O)CCCC1 | 113% |
| COc1ccccc1OCC(=O)Nc1sc2c(c1C(N)=O)CCC2 | 85.6% |
| O=S(=O)(NCCCNc1nccc(-c2c(-c3ccccc3)nc3sccn23)n1)c1ccc(F)cc1 | 54.3% |
| O=S=Nc1ccc([N+](=O)[O-])cc1 | 91.8% |
| CC(=O)/C=C/c1cc2cc(Cl)ccc2[nH]c1=O | 65.5% |

| Structure (SMILES) | growth |
| --- | --- |
| CCN1C(=S)N(CC)C2Nn3c(s/c(=C4\C(=O)N(C)c5ccccc54)c3=O)=NC21 (stereo not given) | 74.7% |
| CC1Cc2c(N(C)C)ncnc2N(C)c2ccc(O)cc21 (stereo not given) | 88.8% |
| O=C1CCCCC=C1C[N+](=O)[O-] | 97.2% |
| C=C1C(=O)O[C@H]2[C@H]1CC/C(COC(=O)NCCc1ccc(OC)cc1)=C\CC[C@@]1(C)O[C@@H]21 | 8.9% (active) |
| CCCC(C(=O)OCC)C(C)OC(=O)OCC (stereo not given) | 115% |
| Cc1ccc(S(=O)(=O)OC2COCOC2C(OS(=O)(=O)c2ccc(C)cc2)C2OCOCC2OS(=O)(=O)c2ccc(C)cc2)cc1 (stereo not given) | 98.2% |
| C[N+](C)(C)c1ccc(CC2c3ccccc3-c3ccccc32)cc1 | 59.2% |
| COC1=CC(c2ccc[nH]2)=N/C1=C\c1[nH]c(C)c(C(=O)CCCCC(=O)NCc2ccccc2)c1C | 21.5% |
| CN1CCN(CCCOc2ccc3nc(Nc4ccc(C(F)(F)F)c(Cl)c4)ccc3c2)CC1 | 80.9% |
| CN(C)c1ccc(/C=C\N=Nc2ccc(Br)cc2)cc1 | 69.1% |
| COc1cc(NC(=O)CCl)ccc(=O)c1 | 58.9% |
| OCc1c(-c2ccccc2)nc2sccn12 | 59.3% |
| O=C(O)c1ccc(-n2c(=O)c3ccccc3c3ccccc3c2=O)cc1 | 107% |
| Cc1ccc2nc(-c3c(N)n[nH]c3CCCO)[nH]c(=O)c2c1 | 104% |
| COc1ccc(-c2nc3sccn3c2-c2ccnc(NCCNS(=O)(=O)c3ccc(C(F)(F)F)cc3)n2)cc1 | 2.22% (active) |
| Cc1cc(-c2ccccc2)c(C)n1Cc1ccc(Cl)cc1 | 37.7% |
| COc1cc(OC)c(C(=O)/C=C/c2cccc(C#N)c2)c(OC)c1 | -3.25% (active) |
| Cn1c(=O)c2c(nc3n2CCN(CCc2ccc(OCCN4CCOCC4)cc2)C3)n(C)c1=O | 109% |
| N#CC1=C(N)OC2=C(C(=O)CCC2)C1c1ccco1 (stereo not given) | 110% |
| O=S(=O)(NCCCNc1cc(-c2cn(-c3ccccc3)nc2-c2cccc(O)c2)ccn1)c1ccc(C(F)(F)F)cc1 | 42.2% |
